# From PubChem
# Compounds with a hit are over-represented: about 1.2% of the library has one in this group of screens.
# PKD1 kinase inh: PKD1 (human) kinase inhibition; Q15139; PKD1 kinase fluorescence polarization assay; inhibition, % (test concentration not listed); 200,000 tested, 0.056% active; AID 797; in the data active = inhibition above about 50%
# Target sequence (Q15139 whole entry, looked up): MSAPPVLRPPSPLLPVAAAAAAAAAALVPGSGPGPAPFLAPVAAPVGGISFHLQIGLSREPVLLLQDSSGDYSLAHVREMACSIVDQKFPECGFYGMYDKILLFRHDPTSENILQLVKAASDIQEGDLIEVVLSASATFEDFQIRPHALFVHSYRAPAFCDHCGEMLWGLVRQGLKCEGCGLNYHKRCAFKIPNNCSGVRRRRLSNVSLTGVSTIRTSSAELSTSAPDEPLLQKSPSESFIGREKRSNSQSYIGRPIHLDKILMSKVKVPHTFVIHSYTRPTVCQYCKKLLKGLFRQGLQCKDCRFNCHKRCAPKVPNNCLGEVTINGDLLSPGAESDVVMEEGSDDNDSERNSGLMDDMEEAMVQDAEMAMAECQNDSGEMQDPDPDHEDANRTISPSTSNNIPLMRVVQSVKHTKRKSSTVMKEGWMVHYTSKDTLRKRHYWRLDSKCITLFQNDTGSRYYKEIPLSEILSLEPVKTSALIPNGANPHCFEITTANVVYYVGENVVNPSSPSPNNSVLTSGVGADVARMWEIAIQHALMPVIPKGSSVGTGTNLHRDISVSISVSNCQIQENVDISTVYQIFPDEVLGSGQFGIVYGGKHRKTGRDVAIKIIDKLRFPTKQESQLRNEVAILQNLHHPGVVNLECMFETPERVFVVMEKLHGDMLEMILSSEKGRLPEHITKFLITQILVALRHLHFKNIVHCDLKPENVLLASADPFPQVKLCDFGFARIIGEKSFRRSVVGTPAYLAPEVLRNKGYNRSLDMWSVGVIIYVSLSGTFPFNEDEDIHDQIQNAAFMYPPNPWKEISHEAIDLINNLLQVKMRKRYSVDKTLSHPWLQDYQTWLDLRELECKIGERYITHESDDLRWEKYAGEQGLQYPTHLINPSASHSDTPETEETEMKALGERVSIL
# UBC9 SUMO inh: inhibitors of human SUMOylation (UBC9) | HTRF SUMOylation assay, SAE1/SAE2 + UBC9, in vitro | 290,000 tested, 0.36% active | AID 2006 | P63279 | inhibition, % at 35 µM; in the data active = inhibition above about 50%, passing the limit was not always enough
# p97 inhibitor: inhibitors of human p97 ATPase; recombinant p97 ATPase, Kinase-Glo ATP luminescence, 3 h; inhibition, % at 8 µM; 220,000 tested, 0.42% active; AID 1481; in the data active = inhibition above about 15%;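 also: 0% = DMSO vehicle and 100% = wells lacking enzyme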
# Furin inhibitor: blocks human furin protease activity | inhibition, % at 20 µM or 30 µM | AID 463115 | 220,000 tested, 0.061% active | purified furin, fluorogenic substrate cleavage | P09958; in the data active = inhibition above about 25%
# FAS TE block: inhibitors of human fatty acid synthase thioesterase domain. recombinant FAS-TE, OMFH fluorogenic substrate, fluorescence endpoint. inhibition, % at 15 µM. 360,000 tested, 0.67% active. P49327. AID 602261;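 active = compounds whose normalised, plate-corrected inhibition of enzyme fluorescence in the single-dose primary screen is 50% or more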;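 also: 0% = DMSO with enzyme and 100% = substrate without enzyme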
# DTT redox prof: compounds producing H2O2 with reducing agent – biochemical, NIH compound library profiling, artefact control for MLSCN library redox annotation, primary screen. DTT-dependent redox cycling H2O2, phenol red/HRP absorbance; 100% = 100 µM peroxide control, 0% = buffer. activation, % at 10 µM. 200,000 tested, 0.03% active;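 active = activation of at least 50% relative to the plate's high and low controls in the primary single-dose screen; inactive = activation below 50%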;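 also: compound incubated with DTT at 0.8 mM final as the reducing agent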
# FAS-TE inh conf: FAS thioesterase (human) inhibition, confirmation; inhibition, % at 15 µM; recombinant FAS-TE, OMFH fluorogenic substrate, fluorescence; shares compounds with FAS TE block; 2,300 tested, 45% active;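 active = compounds inhibiting the enzyme by at least 50% at 15 µM in any one of the replicates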;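 also: 0% = enzyme with DMSO only and 100% = wells lacking enzyme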
# An asterisk follows results filed as active; / = not tested or not shown.
SMILES,PKD1 kinase inh,UBC9 SUMO inh,p97 inhibitor,Furin inhibitor,FAS TE block,DTT redox prof,FAS-TE inh conf
CC12CCC(=O)N1C(C(=O)N1CCN(S(=O)(=O)c3cccc(C(F)(F)F)c3)CC1)CS2 (configuration not stated),/,/,/,/,0,/,/
COc1ccc(OC)c(/C=C2\N=C(c3ccccc3)OC2=O)c1,/,7,/,/,61*,/,-38
O=C(COC(=O)c1cc([N+](=O)[O-])ccc1N1CCOCC1)Nc1ccc(Cl)cc1,/,4,/,/,81*,/,49*
O=C(NC(O)C(=O)c1ccccc1)c1ccc(F)cc1 (configuration not stated),/,7,/,/,-8,/,/
COc1cccc(-c2cnc3c(NC(C)=O)cc(-c4ccc(C(=O)N5CCOCC5)cc4)cn23)c1,/,/,/,/,19,/,/
COc1cccc(-c2cnc3c(NC=O)cc(-c4ccc(S(C)(=O)=O)cc4)cn23)c1,/,/,/,/,55*,/,56*
O=C1CCCN1CCCNc1nc2c(S(=O)(=O)c3ccc(Br)cc3)nnn2c2ccccc12,/,-3,/,/,57*,/,29
CN(C(=O)c1cccc(NC(=O)Cc2ccc(NC(=O)C3CCN(S(=O)(=O)c4cccc([N+](=O)[O-])c4)CC3)cc2)c1)C1CCCCC1,/,/,/,/,52*,/,25
CC(C)(C)OC(=O)NCc1ccc(CNC(=O)c2[nH]cnc2C(=O)NCC(=O)OCc2ccccc2)cc1,/,-20,/,/,66*,/,76*
COc1ccc(NC(=O)/C(=C\c2ccc(OS(=O)(=O)c3ccc(C)cc3)cc2)NC(=O)c2ccccc2)cc1,-9,-8,5,0,54*,2,15
CC(=O)Nc1ccc(/C=N/NC(=O)c2cc(-c3ccco3)nc3ccccc23)cc1,/,31,2,-12,0,/,/
CC12CC3CC(C)(C1)CC(C(=O)NCc1cccnc1)(C3)C2,/,-1,/,/,-5,/,/
O=C(c1cc2ccccc2oc1=O)N(Cc1ccccc1F)C1CCS(=O)(=O)C1 (configuration not stated),/,22,/,/,-2,/,/
COc1ccc2c(c1)OC[C@H]1[C@H]2N2C(=O)CN(Cc3ccc(Cl)cc3)C(=O)[C@@]2(C)[C@H]1c1ccccc1,/,/,/,/,75*,/,29
Cc1ccccc1CN1C2=NCCN2c2ccccc21,-1,6,-1,-21,-14,0,/
CN(C(=O)COC(=O)c1cc([N+](=O)[O-])ccc1Cl)c1ccccc1,/,1,/,/,52*,/,62*
CC(=O)c1ccc(N(CC(=O)NC2CCCC2)C(=O)CCC(=O)Nc2cc(C)on2)cc1,/,-2,/,/,-2,/,/
Cc1ccc2nsnc2c1N,4,19,5,-24,-4,7,/
O=C1OCCN1C(=O)[C@H]1[C@H](c2ccc(F)cc2)C(c2cccc(Cl)c2)=NN1c1ccccc1,/,/,/,/,59*,/,11
CN1CCN(S(=O)(=O)c2cccc(C(=O)NC3(C)CCS(=O)(=O)C3)c2)CC1 (configuration not stated),/,/,/,/,-5,/,/
CN(C(=O)c1cccc(NC(=O)Cc2cccc(NC(=O)C3CCN(S(=O)(=O)c4cccc([N+](=O)[O-])c4)CC3)c2)c1)C1CC1,/,/,/,/,8,/,/
Clc1ccc(-c2nnc3sc(-c4ccc(Br)o4)nn23)cc1,-5,14,5,-34,-64,2,/
Cc1ccc(NC(=O)c2ccc(Cl)c(S(=O)(=O)Nc3c(C)n(C)n(-c4ccccc4)c3=O)c2)cc1Cl,/,/,/,/,76*,/,18
CN=C1SC(CC(=O)Nc2c(C)cccc2C)C(=O)N1/N=C/c1cccs1 (configuration not stated),0,-5,-3,-5,-4,0,/
CN(CC(=O)Nc1cccc(F)c1)C(=O)CC1CC2CCC1C2 (configuration not stated),/,9,/,/,6,/,/
SMILES,PKD1 kinase inh,UBC9 SUMO inh,p97 inhibitor,Furin inhibitor,FAS TE block,DTT redox prof,FAS-TE inh conf
CCN(CC)C(=O)C1CCCN(c2ccc([N+](=O)[O-])cc2/C=N/NC(=O)c2ccccc2)C1 (configuration not stated),-4,16,-4,-1,85*,-1,56*
COc1ccccc1NS(=O)(=O)c1cc(NC(=O)/C=C/c2cccs2)ccc1N1CCOCC1,-10,13,4,1,82*,0,22
O=C1CC(=O)N(Cc2ccco2)C(=O)N1,-6,27,8,-23,-6,-3,/
O=C(NCc1ccco1)C12CN(Cc3ccccc3)CC1C(c1ccc([N+](=O)[O-])cc1)=NO2 (configuration not stated),-1,26,-6,-3,14,1,/
CNC(=O)CSc1ncnc2c1cnn2-c1ccccc1,-5,20,-4,-8,-7,0,/
O=C(c1ccc(Cl)cc1)[C@@H]1[C@@H]2C(=O)N(c3ccc(Cl)cc3)C(=O)[C@@H]2C2c3ccccc3C=NN21 (some centres not stated),7,-1,3,-4,69*,1,10
O=C(COC(=O)c1cc([N+](=O)[O-])ccc1N1CCOCC1)c1ccc(F)cc1,/,/,/,/,69*,/,40*
CCN(C[C@H]1N[C@@](Cc2ccccc2)(C(=O)OC)[C@H]2C(=O)N(C)C(=O)[C@@H]12)S(=O)(=O)c1ccc(-c2ccccc2)cc1,/,/,/,/,52*,/,33
O=[N+]([O-])c1ccc(N2CCN(S(=O)(=O)c3ccc4ccccc4c3)CC2)cc1NCC1CCCO1 (configuration not stated),-1,-17,2,-6,51*,2,2
CC(C)(C)C(=O)Nc1nc(C2CCCN2S(=O)(=O)c2ccc(Cl)cc2)cs1 (configuration not stated),5,20,1,-20,55*,0,65*
Cc1ccc(S(=O)(=O)Nc2ccc3c(c2)C(=O)N([C@H](C)CO)C[C@H](C)[C@@H](CN(C)Cc2ccc(-c4ccccc4)cc2)O3)cc1,/,/,/,/,81*,/,29
CC(=O)c1cccc(OC(=O)Oc2cccc(C(C)=O)c2)c1,/,/,/,/,50*,/,69*
CN(CCO)c1cc(Sc2nc3ccccc3s2)c2nonc2c1[N+](=O)[O-],0,7,1,-1,74*,1,74*
CC(C)NC(=O)N1Cc2cc(C(=O)NC3CCCCC3)nc(-c3cccc(-c4cccnc4)c3)c2[C@@H]1CCO,/,/,/,/,-1,/,/
N#C/C(=C\c1cn(Cc2cccc(F)c2)c2ccccc12)C(=O)NCc1ccco1,1,33,0,-5,20,1,/
Cc1ccc(S(=O)(=O)N2[C@@H](c3ccc(C(C)(C)C)cc3)C(C(=O)O)=CC[C@H]2c2ccc(C(C)C)cc2)cc1,/,/,/,/,76*,/,25
N=C1S/C(=C\c2ccccc2F)C(=O)N1c1ccc(F)cc1,11,-6,4,-23,-3,0,/
